These results are taken from PubChem BioAssay (NCATS).

The structures appear in SMILES notation. Several values for one entry are separate records, joined by “and”; a condition that tells them apart may be missing. Identical values can stand only once. A number with no mark means an inactive call. Results filed as inconclusive are left out. Activity calls are given as the source filed them. Unless noted, calls follow the shape of the dose curve; as a rule, active = well fitted curve in the direction sought with a large enough effect; inconclusive = small, poorly fitted or top-dose-only effect, or another doubt; inactive = no such curve, though single readings can be large; an effect the other way counts as inactive or inconclusive.

A short description of assay [1]: S16 Schwann cell PMP22 intronic element firefly luciferase assay (AID 624032). Also: nearly all actives have a fitted effect of over 30% in size. Also: potency is read from the fitted curve at half-maximal effect. The gist of the method: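 Luciferase reporter of PMP22 intronic-element expression in stably transfected S16 rat Schwann cells, read by ONE-Glo luminescence after 24 h compound exposure at 37 C. Activity scaled between DMSO (0%) and positive-control PTC124; concentration-effect curves quality-classified.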

A short description of assay [2]: qHTS assay for small molecule agonists of the antioxidant response element (ARE) signaling pathway (AID 651741; active = well fitted activation curve with a large enough effect in the signal ratio; the % refers to the signal ratio; also: potency is read from the fitted curve at half-maximal effect; as to activation: % of control where 0% means no effect). The procedure, abridged:
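Quantitative HTS in HepG2 cells stably expressing an ARE-beta-lactamase reporter; 16 h compound exposure at 37 C, followed by 2 h room-temperature incubation with LiveBLAzer B/G FRET substrate and fluorescence measurement.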
(In qHTS, concentration-response curves come from the screen itself.)

The nature of assay [3]: qHTS assay for small molecule activators of the p53 signaling pathway (AID 651743; active = well fitted activation curve with a large enough effect in the signal ratio, not every such curve was filed as active; the % refers to the signal ratio; also: potency is read from the fitted curve at half-maximal effect; as to activation: series mostly up to about 92 µM; % of control where 0% means no effect). To be noted: HCT-116 p53RE-bla, beta-lactamase FRET ratio, 16 h; activation: hits give high values. The procedure, abridged: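 Read-out is fluorescence intensity from the LiveBLAzer B/G FRET substrate, added for 2 hours at room temperature after HCT-116 p53RE-bla cells had been incubated with compounds for 16 hours at 37 C.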

The nature of assay [4]: qHTS assay for small molecule disruptors of the mitochondrial membrane potential - 1 hr assay (AID 651754; calls by dose curve; also: nearly all actives have a fitted effect of over 35% in size; also: potency is read from the fitted curve at half-maximal effect). The gist of the method:
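HepG2, 2,000 cells/well, overnight attachment; cpd or DMSO 1 hr, 37C/5% CO2; Mito-MPS dye 30 min, 37C; fluorescence monomer (490/535) and aggregate (540/590).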

Assay [5] in a line: qHTS assay for small molecule disruptors of the mitochondrial membrane potential - 5 hr assay (AID 651755; calls by dose curve; also: nearly all actives have a fitted effect of over 40% in size; also: potency is read from the fitted curve at half-maximal effect). The procedure, abridged:
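HepG2, 2,000 cells/well, overnight attach; cpd or DMSO 5 hr, 37C/5% CO2; Mito-MPS 30 min 37C; fluor 490/535 + 540/590 nm.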

A short description of assay [6]: S16 Schwann cell viability assay (CellTiter-Glo assay) (AID 624031). Also: nearly all actives have a fitted effect of over 70% in size. Also: potency is read from the fitted curve at half-maximal effect. The procedure, abridged:
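Cells were seeded at 500-750 per well in phenol red-free DMEM with 10% FBS and left overnight. Compounds or DMSO were pinned in, incubation ran 24 h at 37 °C/5% CO2, then CellTiter-Glo reagent was added and luminescence measured.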

The nature of assay [7]: qHTS of Trypanosoma Brucei Inhibitors: LOPAC Validation (AID 624147). Also: 0% is about no effect. The procedure, abridged:
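Quantitative HTS: titrated library compounds versus trypanosomal pyruvate kinase in TEA buffer (pH 7.2) containing KCl, MgCl2, BSA and Tween-20. Reactions were initiated with ADP, 130 uM final. Kinase-Glo Plus luminescence was read after 45 min at RT.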

Assay [8] concerns the target Glucagon-like peptide 1 receptor (Homo sapiens) (UniProt P43220). Briefly: qHTS of GLP-1 Receptor Agonists: LOPAC Validation (AID 624148).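 Also: luminescence from a luciferase reporter switched on by cAMP; 0% is about no effect; higher luminescence signal means agonism.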 The procedure, abridged:
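Agonism scored as increased luciferase luminescence driven by cAMP in HEK293 clones carrying GLP-1R. Cells settled 12 hours, received compound for 4-6 hr at 37 deg C, 5% CO2, and were read after 12 min detection reagent at RT.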

Assay [9] is described as follows: qHTS of Nrf2 Activators: LOPAC Validation (AID 624149). Also: 0% is about no effect. The gist of the method:
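Luminescence read-out of ARE-luciferase activation: AREc32_Fluc cells treated with compounds for 24 hr at 37 deg C, then lysed with Steady-Glo for 30 min at room temperature before reading.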

The nature of assay [10]: HTS Assay for Allosteric Antagonists of the Human D2 Dopamine Receptor: Hit Validation in HTRF (AID 624455).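 Also: stable D1 dopamine receptor cell line scored for blocking the D1 response; % is scaled to controls: 0 for no effect and ±100 for the full control effect.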 The procedure, abridged:
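First, antagonism was screened by calcium flux in a force-coupled, inducible Hek293 Trex D2 line challenged with EC80 dopamine. Hits then went into an HTRF assay in cells stably expressing D1, testing inhibition of the D1 response.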
On the technique in general: In TR-FRET formats the signal depends on donor and acceptor labels being close together.

Assay [11] in a line: S16 Schwann cell PMP22 intronic element beta-lactamase assay (AID 624044; calls by dose curve; also: nearly all actives have a fitted effect of over 15% in size; also: potency is read from the fitted curve at half-maximal effect). The gist of the method:
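Rat S16 Schwann cells with beta-Lac driven by a PMP22 intronic element, compound-treated 24 h at 37 °C. LiveBLAzer FRET B/G read: 460 nm normalized to potassium clavulanate vs DMSO; 535 nm FRET as viability; concentration-effect curves classified.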

Assay [12] in a line: qHTS assay for small molecule activators of the nuclear factor-kappa B (NF-kB) signaling pathway (AID 651749; active = well fitted activation curve with a large enough effect in the signal ratio; the % refers to the signal ratio; also: series mostly up to about 77 µM; % of control where 0% means no effect). To be noted: NF-kB-bla ME-180 cells, beta-lactamase FRET ratio, 16 h; hits give high values. The procedure, abridged: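 Readout: beta-lactamase reporter driven by an NF-kB response element, detected fluorescently as loss of FRET. Cells were the ME-180 line, treated 16 hr at 37C with pin-transferred compound.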

The target in assay [13] is Tumor necrosis factor (Homo sapiens) (UniProt P01375). Nature of the assay: qHTS assay to identify small molecules that stimulate Tumor Necrosis Factor-alpha (TNF-alpha) secretion (AID 651757; active = well fitted curve in the direction sought with a large enough effect in the signal ratio; the % refers to the signal ratio; also: 0% is about no effect). The gist of the method: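 Read-out is HTRF, a TR-FRET sandwich of cryptate- and XL665-labeled anti-TNF-alpha antibodies detecting cytokine secreted by THP-1 cells. Cells had been incubated with test compounds at 37 C for 17 hrs beforehand.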
Tumor necrosis factor (Homo sapiens), sequence (P01375 whole entry, looked up): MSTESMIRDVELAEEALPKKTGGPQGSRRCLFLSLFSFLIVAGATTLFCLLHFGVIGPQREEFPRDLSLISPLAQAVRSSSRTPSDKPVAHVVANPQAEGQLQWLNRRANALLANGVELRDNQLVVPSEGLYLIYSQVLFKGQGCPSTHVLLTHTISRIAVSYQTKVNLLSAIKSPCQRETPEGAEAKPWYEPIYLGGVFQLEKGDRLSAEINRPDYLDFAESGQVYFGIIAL

Glucagon-like peptide 1 receptor (Homo sapiens), sequence (P43220 whole entry, looked up): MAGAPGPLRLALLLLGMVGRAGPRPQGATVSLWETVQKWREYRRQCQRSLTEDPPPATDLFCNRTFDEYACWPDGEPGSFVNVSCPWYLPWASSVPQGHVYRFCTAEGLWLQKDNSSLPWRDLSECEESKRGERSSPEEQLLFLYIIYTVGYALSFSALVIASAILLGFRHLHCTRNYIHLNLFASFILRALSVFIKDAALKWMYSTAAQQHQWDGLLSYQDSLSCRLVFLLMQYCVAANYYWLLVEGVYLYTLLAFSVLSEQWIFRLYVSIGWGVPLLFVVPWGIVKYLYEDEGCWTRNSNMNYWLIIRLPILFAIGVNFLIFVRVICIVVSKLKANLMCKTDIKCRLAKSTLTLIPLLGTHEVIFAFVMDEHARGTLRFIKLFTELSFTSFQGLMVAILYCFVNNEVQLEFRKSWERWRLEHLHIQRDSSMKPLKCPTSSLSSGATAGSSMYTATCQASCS

For the compound `CC(=O)Oc1ccccc1C(=O)Nc1ncc([N+](=O)[O-])s1`, the Potency result in assay [1] is “inactive”. Besides, the Potency is 18.8 µM (active) in assay [2], 12.6 µM (active) in assay [3], 7.5 µM (active) in [4] and 6.68 µM (active) in [5].
For `c1ccc(C2CC2)c(OCC2=NCCN2)c1`, the Potency entry in [6], in assay [1] and in assay [10] was “inactive” each time. The call in assay [7], in assay [8] and in assay [9] was inactive.
As to `O=C1NCN(c2ccccc2)C12CCN(CC1COc3ccccc3O1)CC2` (stereo not given), the Potency result in assay [11] and in [10] was “inactive” each time. Also, the outcome in assay [7], in [8] and in [9] was inactive.
In the case of `O=C(O)c1ccc2[nH]cc(CCCCN3CC=C(c4ccccc4)CC3)c2c1`, the Potency entry in assay [1] is “inactive”.
As to `Fc1ccc(C(OCCN2CCN(CCCc3ccccc3)CC2)c2ccc(F)cc2)cc1`, the Potency in assay [6] was 32.2 µM (active); in assay [1] it was 28.7 µM (active). Also, the call in assay [7], in assay [8] and in assay [9] was inactive. Moreover, the Potency result in assay [10] was “inactive”.
Regarding `CNCC[C@H](Oc1cccc2ccccc12)c1cccs1`, the Potency in assay [1] is 20.3 µM (active).
`N#CC(C#N)=Cc1ccc(O)c(O)c1`: the Potency result in assay [6] and in [10] was “inactive” each time. For the same compound, the call in assay [7], in [8] and in assay [9] was inactive.
On to `OCCN1CCN(CCCN2c3ccccc3Sc3ccc(C(F)(F)F)cc32)CC1`, for which the Potency in assay [6] was 14.4 µM (active); in assay [11] it was 22.4 µM (active).
For `Nc1ccncc1`, the Potency result in assay [6], in assay [1], in [10] and in assay [2] was “inactive” throughout. Further, the call in [7], in assay [8] and in assay [9] was inactive. The activation was 2.37% in [3] and -0.507% in assay [12].
Consider `CCC1(C2=NCCN2)Cc2ccccc2O1` (stereo not given), for which the Potency result in assay [6], in assay [1] and in assay [10] was “inactive” in each case. The result in [7], in assay [8] and in [9] was inactive.
For `Oc1cccc2cccnc12`, the Potency result in assay [1] is “inactive”. Besides, in [2], the Potency is 37.6 µM (active) and 66.8 µM (active). The activation in [3] was -0.845% and 2.31%. In assay [13], the compound was called inactive.
Consider `N[C@@H](Cc1ccc(N(CCCl)CCCl)cc1)C(=O)O`, for which the Potency in [1] was 9.07 µM (active); in [2], 54.5 µM (active) and 42.2 µM (active); in assay [3] it was 39.8 µM (active) and 25.1 µM (active). In addition, in [12], the activation is 3.45% and -0.304%. The Potency result in assay [4] and in assay [5] was “inactive” in each case. For the same compound, the outcome in assay [13] was inactive.
As for `c1ccc2c(c1)Nc1ccccc1S2`, the Potency result in assay [6], in [1] and in [11] was “inactive” in each case. Also, the Potency in assay [2] was 54.5 µM (active); in assay [4], 42.2 µM (active); in assay [5], 66.8 µM (active). The activation in [3] was 4.3% and -2.32%.
Consider `NCC1(CC(=O)O)CCCCC1`, for which the Potency result in assay [6], in [1] and in [10] was “inactive” in each case. Moreover, the outcome in [7], in assay [8] and in [9] was inactive.
